The full list was thinned out, with hits kept by preference.
nsP2pro inh – Primary qHTS for inhibitors of NSP2Pro chikungunya virus (CHIKV); FRET peptide cleavage, nsP2pro, fluorescence 1 h; Potency, µM (series often up to 24.9 µM), without a hit: top-dose activity change, negative = inhibition, most hits filed as inhibitors; actives 1.1% (n = 31,000); AID 1964107, 2024; note: nearly all actives have a fitted effect of over 60% in size
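FRET cleavage of 2.5 uM peptide 2 by 150 nM CHIKV protease domain at pH 8.0 (Tris, Tween 20). Compounds at 7 concentrations (up to 25 uM) preincubated 15 min. Fluorescence read after 1 h at room temperature.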
nsP2 cell sec – Secondary cell base assay for inhibitors of NSP2Pro Chikungunya virus (CHIKV); shares compounds with nsP2pro inh; cell-based CHIKV nsP2 protease reporter assay; actives 10% (n = 450); Potency, µM (highest dose often 51.1 µM), without a hit: at the top dose activity change, negative = inhibition, most hits filed as inhibitors; note: nearly all actives have a fitted effect of over 70% in size
CHIKV NSP2 FL – Selectivity profile for inhibitors of NSP2Pro chikungunya virus (CHIKV): Full length NSP2 enzyme counterscreen (CHIKV-NSP2) | shares compounds with nsP2pro inh | Full-length CHIKV NSP2 protease enzymatic counterscreen | Potency, µM (titrated, usually from 50.7 µM), without a hit: at the highest dose activity change, negative = inhibition, most hits filed as inhibitors | actives 39% (n = 410) | AID 1964101, 2024; note: nearly all actives have a fitted effect of over 65% in size
Furin counterscr – Selectivity profile for inhibitors of NSP2Pro chikungunya virus (CHIKV): Human furin counterscreen; Potency, µM (highest dose often 50.6 µM), without a hit: at the highest dose activity change, negative = inhibition, usual class: inhibitors; AID 1964102, 2024; shares compounds with nsP2pro inh; Recombinant human furin enzymatic counterscreen, fluorogenic substrate; actives 6% (n = 410)
NS23 peptide cs – Selectivity profile for inhibitors of NSP2Pro chikungunya virus (CHIKV): Endogenous NS2/3 peptide Counterscreen; AID 1964103, 2024; Purified CHIKV nsP2 protease, endogenous NS2/3 peptide cleavage; actives 34% (n = 410); shares compounds with nsP2pro inh; Potency, µM (titrated, usually from 51 µM), without a hit: at the highest dose activity change, negative = inhibition, usual class: inhibitors; note: nearly all actives have a fitted effect of over 55% in size
Papain counter – Selectivity profile for inhibitors of NSP2Pro chikungunya virus (CHIKV): Papain Counterscreen; AID 1964104, 2024; shares compounds with nsP2pro inh; actives 5% (n = 410); purified papain protease activity, enzymatic inhibition; Potency, µM (doses to about 51 µM), inactives show at the top dose activity change, negative = inhibition, actives largely listed as inhibitors
Target sequence (P00784 whole entry, looked up): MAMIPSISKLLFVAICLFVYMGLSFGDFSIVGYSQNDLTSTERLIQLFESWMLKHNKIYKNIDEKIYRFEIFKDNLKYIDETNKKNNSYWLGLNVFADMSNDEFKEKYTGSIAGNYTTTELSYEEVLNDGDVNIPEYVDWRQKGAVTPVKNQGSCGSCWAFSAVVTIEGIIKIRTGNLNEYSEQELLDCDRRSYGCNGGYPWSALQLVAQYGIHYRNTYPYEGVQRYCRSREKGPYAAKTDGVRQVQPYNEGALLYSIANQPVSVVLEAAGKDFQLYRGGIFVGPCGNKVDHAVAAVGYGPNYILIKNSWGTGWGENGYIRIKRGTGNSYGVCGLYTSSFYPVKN
nsP2pro conf qHTS – Confirmatory qHTS for inhibitors of NSP2Pro chikungunya virus (CHIKV) | shares compounds with nsP2pro inh | CHIKV nsP2 protease enzymatic activity, qHTS | Potency, µM (top dose mostly 25.5 µM), for inactives: top-dose activity change, negative = inhibition, most hits filed as inhibitors | actives 43% (n = 410); note: nearly all actives have a fitted effect of over 75% in size
HCV NS3 counter – Selectivity profile for inhibitors of NSP2Pro chikungunya virus (CHIKV): NS34A-HCV Counterscreen; shares compounds with nsP2pro inh; HCV NS3/4A protease biochemical counterscreen; Potency, µM (highest dose often 50.9 µM), usual class: inhibitors; actives 20% (n = 410); AID 1964106, 2024; note: nearly all actives have a fitted effect of over 55% in size
* = called active by the depositor; ! = a repeat was not active; [ ] = another dose, or the depositor's remark. Calls come from the whole dose curve. % is set by controls: 0 for no effect and ±100 for the full control effect; potency is the fitted concentration of half-maximal effect.

How did O=C(COc1ccccc1[N+](=O)[O-])N1CCN(CCc2ccncc2)CC1 do in these assays?
nsP2pro inh: inconclusive; nsP2 cell sec: 9%

What do the screens show for `COc1ccc(/C=C/C(=O)O[C@H]2[C@@H]3C=CO[C@@H](O[C@@H]4O[C@H](CO)[C@@H](O)[C@H](O)[C@H]4O)[C@@H]3[C@@]3(CO)O[C@@H]23)cc1O`?
nsP2pro inh: 42%[10 µM]

Results for C=CCc1ccc(O)c(OC)c1 ?
nsP2pro inh: -20%

Results for CC(C)[C@@H]1NC(=O)[C@@H](C(C)C)OC(=O)[C@H](C(C)C)NC(=O)[C@H](C)OC(=O)[C@@H](C(C)C)NC(=O)[C@@H](C(C)C)OC(=O)[C@H](C(C)C)NC(=O)[C@H](C)OC(=O)[C@@H](C(C)C)NC(=O)[C@@H](C(C)C)OC(=O)[C@H](C(C)C)NC(=O)[C@H](C)OC1=O ?
nsP2pro inh: 28%

What do the screens show for `O=C[C@H](O)[C@@H](O)[C@H](O)[C@H](O)CO[C@@H]1O[C@H](CO)[C@@H](O)[C@H](O)[C@H]1O`?
nsP2pro inh: -17%

Results for CCC[C@H](NC(=O)[C@@H]1[C@H]2CCC[C@H]2CN1C(=O)[C@@H](NC(=O)[C@@H](NC(=O)c1cnccn1)C1CCCCC1)C(C)(C)C)C(=O)C(=O)NC1CC1 ?
nsP2pro inh: 3.9µM*!; nsP2 cell sec: 172%; CHIKV NSP2 FL: 12µM*; Furin counterscr: -4%; NS23 peptide cs: inconclusive; Papain counter: 0.026µM*; nsP2pro conf qHTS: 3.6µM*; HCV NS3 counter: 0.052µM*

How did Cc1csc(CNc2ncnc3ccc(-c4ccc(C(=O)O)o4)cc23)n1 do in these assays?
nsP2pro inh: -11%

Results for O=C(Nc1ccc(N2CCN(c3ccc(F)cc3)CC2)c(C(=O)O)c1)c1ccccc1F ?
nsP2pro inh: inconclusive; nsP2 cell sec: 13%; CHIKV NSP2 FL: 4.1µM*; Furin counterscr: inconclusive; NS23 peptide cs: 13µM*; Papain counter: -5%; nsP2pro conf qHTS: 7.1µM*; HCV NS3 counter: 1.3µM*

Results for CCN(CCNC(=O)C1CCCCC(=O)N1C)Cc1ccccc1 (configuration not stated) ?
nsP2pro inh: -4%

How did COc1cccc(CNc2ccc(S(=O)(=O)Nc3cnc4ccccc4c3)cc2)c1O do in these assays?
nsP2pro inh: inactive

Results for O=C(Nc1ccc(Cl)cc1)N1CCC(c2ccccc2)C1 (configuration not stated) ?
nsP2pro inh: -10%

Results for O=C(Nc1cccc(C(F)(F)F)c1)c1cccs1 ?
nsP2pro inh: 5%

How did Cc1ccc(C(=O)N2CCc3sc(C(=O)NCc4cc(F)cc(F)c4)cc3C2)cc1 do in these assays?
nsP2pro inh: -6%

Results for Cc1ccc(CNc2nc(-c3ccccc3C(F)(F)F)nc3ccccc23)cc1 ?
nsP2pro inh: -5%

How did COc1ccc(C2CC(=O)c3c(O)cc(OC4OC(CO)C(O)C(O)C4OC4OC(C)C(O)C(O)C4O)cc3O2)cc1O (configuration not stated) do in these assays?
nsP2pro inh: -21%

How did COc1ccc(CNC(=O)c2nc(SCc3ccccc3F)ncc2Cl)cc1 do in these assays?
nsP2pro inh: -19%

How did OC[C@H]1O[C@H](O)[C@H](O)[C@@H](O)[C@@H]1O do in these assays?
nsP2pro inh: -11%

What do the screens show for `CC1=CC(=O)C(C(C)C)=CC1=O`?
nsP2pro inh: -11%

How did COc1ccccc1-c1cc(C(=O)NC2CC2)nn2cnnc12 do in these assays?
nsP2pro inh: inactive

How did CCC(C)C(=O)O[C@H]1C[C@](C)(O)[C@]23OC(C)(C)[C@H](C[C@H](OC(=O)c4ccccc4)[C@]2(COC(C)=O)[C@H]1OC(=O)C(C)CC)[C@H]3OC(C)=O (some centres not stated) do in these assays?
nsP2pro inh: -13%[10 µM]

What do the screens show for `c1ccc(COc2cccc(-c3nc4ccccc4s3)c2)cc1`?
nsP2pro inh: -3%

Results for COc1cccc(NC(=S)N2CCN(c3cccc(Cl)c3Cl)CC2)n1 ?
nsP2pro inh: -13%

How did Cc1ccc(S(=O)(=O)Nc2cnccc2C(=O)Nc2nc(-c3cccc(Cl)c3)cs2)cc1 do in these assays?
nsP2pro inh: inactive

What do the screens show for `O=C(c1cc(-c2ccc(Cl)cc2)on1)N(Cc1ccc(F)cc1)Cc1ccco1`?
nsP2pro inh: -8%

Results for c1ccc(-c2nc(C3CC3)no2)c(OC2CCNC2)c1 (configuration not stated) ?
nsP2pro inh: inactive

Results for O=C(NC1CCN(c2cc(-c3cccs3)[nH]n2)C1)c1cccnc1 (configuration not stated) ?
nsP2pro inh: -12%

Screens: PubChem, National Center for Advancing Translational Sciences (NCATS)
